Measurements taken from ChEMBL document CHEMBL1961873, “Compounds: GSK PKIS; Assays: Nanosyn kinase panel” (2012).

How the values were obtained:
[1] = molecular target: T1, Inhibitor of nuclear factor kappa-B kinase subunit epsilon (Homo sapiens) (UniProt Q14164); conditions: at 1 µM;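 note: reported values are averaged percent inhibition figures against human IKKε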
T1 sequence (whole entry): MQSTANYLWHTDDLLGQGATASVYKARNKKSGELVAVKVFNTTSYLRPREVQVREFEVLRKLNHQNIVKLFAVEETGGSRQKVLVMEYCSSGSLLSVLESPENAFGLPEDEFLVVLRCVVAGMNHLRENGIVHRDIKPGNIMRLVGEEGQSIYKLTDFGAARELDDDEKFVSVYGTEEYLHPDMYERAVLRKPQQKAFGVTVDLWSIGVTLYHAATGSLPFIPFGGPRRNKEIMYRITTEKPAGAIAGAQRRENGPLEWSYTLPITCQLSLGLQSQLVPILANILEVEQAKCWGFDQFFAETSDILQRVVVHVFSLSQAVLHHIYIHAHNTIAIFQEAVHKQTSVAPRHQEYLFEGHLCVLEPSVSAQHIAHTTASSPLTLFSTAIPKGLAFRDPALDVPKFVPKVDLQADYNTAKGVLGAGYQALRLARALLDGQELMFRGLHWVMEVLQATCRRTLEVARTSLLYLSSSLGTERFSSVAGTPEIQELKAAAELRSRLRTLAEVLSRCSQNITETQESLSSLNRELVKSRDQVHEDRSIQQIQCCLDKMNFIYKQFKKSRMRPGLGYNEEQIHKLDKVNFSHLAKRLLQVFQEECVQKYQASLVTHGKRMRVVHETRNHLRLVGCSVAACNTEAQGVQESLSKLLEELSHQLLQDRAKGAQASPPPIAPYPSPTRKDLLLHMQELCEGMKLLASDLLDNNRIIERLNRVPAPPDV

[2] = molecular target: T2, Serine/threonine-protein kinase Nek1 (Homo sapiens) (UniProt Q96PY6); conditions: at 0.1 µM
T2 sequence (whole entry): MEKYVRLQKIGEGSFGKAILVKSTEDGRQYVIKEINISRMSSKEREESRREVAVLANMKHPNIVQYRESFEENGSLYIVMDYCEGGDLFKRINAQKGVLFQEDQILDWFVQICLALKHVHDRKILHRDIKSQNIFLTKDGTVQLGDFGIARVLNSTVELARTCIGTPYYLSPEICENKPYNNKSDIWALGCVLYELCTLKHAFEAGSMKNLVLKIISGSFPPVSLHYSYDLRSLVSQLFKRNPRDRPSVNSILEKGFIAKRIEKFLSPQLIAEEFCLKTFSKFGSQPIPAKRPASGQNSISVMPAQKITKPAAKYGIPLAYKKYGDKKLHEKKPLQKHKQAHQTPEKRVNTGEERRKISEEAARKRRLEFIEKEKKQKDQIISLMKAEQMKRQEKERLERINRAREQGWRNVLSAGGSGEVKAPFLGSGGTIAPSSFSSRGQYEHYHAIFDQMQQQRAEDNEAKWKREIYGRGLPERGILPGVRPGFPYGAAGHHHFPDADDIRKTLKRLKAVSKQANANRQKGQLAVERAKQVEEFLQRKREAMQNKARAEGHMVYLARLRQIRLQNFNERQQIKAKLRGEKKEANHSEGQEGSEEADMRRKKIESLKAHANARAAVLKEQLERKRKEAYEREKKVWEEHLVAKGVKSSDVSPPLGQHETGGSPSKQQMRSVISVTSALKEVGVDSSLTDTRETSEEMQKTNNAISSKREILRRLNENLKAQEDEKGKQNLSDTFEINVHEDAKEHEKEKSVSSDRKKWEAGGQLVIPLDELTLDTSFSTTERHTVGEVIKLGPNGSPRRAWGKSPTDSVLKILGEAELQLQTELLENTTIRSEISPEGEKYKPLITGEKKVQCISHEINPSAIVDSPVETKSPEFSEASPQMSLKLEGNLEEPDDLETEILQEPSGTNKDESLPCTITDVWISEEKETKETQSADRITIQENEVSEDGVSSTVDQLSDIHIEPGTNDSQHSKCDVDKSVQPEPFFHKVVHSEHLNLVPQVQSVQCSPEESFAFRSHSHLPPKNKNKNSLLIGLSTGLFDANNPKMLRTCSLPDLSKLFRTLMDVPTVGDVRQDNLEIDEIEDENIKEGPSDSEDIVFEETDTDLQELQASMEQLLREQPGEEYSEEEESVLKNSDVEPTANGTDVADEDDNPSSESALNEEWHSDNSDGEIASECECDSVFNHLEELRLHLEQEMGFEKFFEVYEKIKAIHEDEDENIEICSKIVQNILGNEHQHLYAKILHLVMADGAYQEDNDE

[3] = molecular target: T2, Serine/threonine-protein kinase Nek1 (Homo sapiens); conditions: at 1 µM
[4] = molecular target: T3, Serine/threonine-protein kinase Nek2 (Homo sapiens) (UniProt P51955); conditions: at 0.1 µM
T3 sequence (whole entry): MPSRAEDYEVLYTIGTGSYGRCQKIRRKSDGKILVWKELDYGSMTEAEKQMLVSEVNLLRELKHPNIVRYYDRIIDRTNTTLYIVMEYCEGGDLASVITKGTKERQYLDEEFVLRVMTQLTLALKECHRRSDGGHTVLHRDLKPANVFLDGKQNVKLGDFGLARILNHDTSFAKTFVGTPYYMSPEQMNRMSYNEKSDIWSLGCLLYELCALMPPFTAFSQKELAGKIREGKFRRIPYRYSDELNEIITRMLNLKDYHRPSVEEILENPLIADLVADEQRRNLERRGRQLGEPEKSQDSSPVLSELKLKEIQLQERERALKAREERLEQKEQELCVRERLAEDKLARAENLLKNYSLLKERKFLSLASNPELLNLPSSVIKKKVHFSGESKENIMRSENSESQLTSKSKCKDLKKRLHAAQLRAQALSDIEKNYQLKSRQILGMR

[5] = molecular target: T3, Serine/threonine-protein kinase Nek2 (Homo sapiens); conditions: at 1 µM
[6] = molecular target: Serine/threonine-protein kinase Nek6 (Homo sapiens) (UniProt Q9HC98); conditions: at 0.1 µM
[7] = molecular target: Serine/threonine-protein kinase Nek6 (Homo sapiens) (UniProt Q9HC98); conditions: at 1 µM
[8] = molecular target: Serine/threonine-protein kinase Nek7 (Homo sapiens) (UniProt Q8TDX7); conditions: at 0.1 µM
[9] = molecular target: Serine/threonine-protein kinase Nek7 (Homo sapiens) (UniProt Q8TDX7); conditions: at 1 µM
[10] = molecular target: T4, Serine/threonine-protein kinase Nek9 (Homo sapiens) (UniProt Q8TD19); conditions: at 0.1 µM;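 note: reported value is the mean percent inhibition of NEK9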
T4 sequence (whole entry): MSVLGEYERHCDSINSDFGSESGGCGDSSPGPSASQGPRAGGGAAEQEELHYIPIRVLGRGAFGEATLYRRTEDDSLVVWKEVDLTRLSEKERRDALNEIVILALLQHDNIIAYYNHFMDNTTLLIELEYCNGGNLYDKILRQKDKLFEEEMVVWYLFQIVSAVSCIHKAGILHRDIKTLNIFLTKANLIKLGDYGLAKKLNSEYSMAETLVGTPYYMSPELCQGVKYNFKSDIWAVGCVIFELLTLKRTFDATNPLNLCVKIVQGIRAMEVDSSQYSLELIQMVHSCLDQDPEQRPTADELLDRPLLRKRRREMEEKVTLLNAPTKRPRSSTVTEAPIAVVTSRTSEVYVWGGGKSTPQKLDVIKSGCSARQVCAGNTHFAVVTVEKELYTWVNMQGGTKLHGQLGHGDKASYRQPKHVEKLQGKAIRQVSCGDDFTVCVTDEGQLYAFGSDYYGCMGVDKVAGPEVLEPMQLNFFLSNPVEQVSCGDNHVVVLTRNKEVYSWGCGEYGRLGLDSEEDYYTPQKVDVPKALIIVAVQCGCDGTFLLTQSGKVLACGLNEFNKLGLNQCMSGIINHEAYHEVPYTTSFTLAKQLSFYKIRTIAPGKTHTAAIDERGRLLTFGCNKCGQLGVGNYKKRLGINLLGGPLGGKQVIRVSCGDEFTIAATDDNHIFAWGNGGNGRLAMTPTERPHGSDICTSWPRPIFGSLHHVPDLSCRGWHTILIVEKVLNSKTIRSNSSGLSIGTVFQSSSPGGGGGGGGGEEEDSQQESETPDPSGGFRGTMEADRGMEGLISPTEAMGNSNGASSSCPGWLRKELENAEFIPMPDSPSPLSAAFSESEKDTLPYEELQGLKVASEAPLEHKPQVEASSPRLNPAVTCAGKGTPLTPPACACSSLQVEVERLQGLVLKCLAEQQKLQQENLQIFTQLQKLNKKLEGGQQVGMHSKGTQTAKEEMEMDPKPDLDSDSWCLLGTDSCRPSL

Sequence of Serine/threonine-protein kinase Nek7 (Homo sapiens) (Q8TDX7 whole entry, looked up): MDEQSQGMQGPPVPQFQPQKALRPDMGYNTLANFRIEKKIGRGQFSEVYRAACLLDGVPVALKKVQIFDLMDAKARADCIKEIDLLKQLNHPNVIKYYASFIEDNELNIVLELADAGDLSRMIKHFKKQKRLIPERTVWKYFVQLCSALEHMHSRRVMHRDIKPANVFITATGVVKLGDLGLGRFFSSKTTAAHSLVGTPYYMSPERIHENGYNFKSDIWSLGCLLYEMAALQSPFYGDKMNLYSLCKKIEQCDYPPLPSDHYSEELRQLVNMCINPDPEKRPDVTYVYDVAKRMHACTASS
Sequence of Serine/threonine-protein kinase Nek6 (Homo sapiens) (Q9HC98 whole entry): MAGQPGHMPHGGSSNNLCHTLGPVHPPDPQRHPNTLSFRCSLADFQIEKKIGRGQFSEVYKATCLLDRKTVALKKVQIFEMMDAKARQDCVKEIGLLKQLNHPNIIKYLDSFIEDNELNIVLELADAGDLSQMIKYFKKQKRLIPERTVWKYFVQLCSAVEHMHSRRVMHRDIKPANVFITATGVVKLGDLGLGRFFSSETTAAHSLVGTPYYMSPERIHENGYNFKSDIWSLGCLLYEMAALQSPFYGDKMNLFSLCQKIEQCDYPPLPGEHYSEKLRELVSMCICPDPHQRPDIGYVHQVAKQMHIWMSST

SMILES	inhibition [1]	inhibition [2]	inhibition [3]	inhibition [4]	inhibition [5]	inhibition [6]	inhibition [7]	inhibition [8]	inhibition [9]	inhibition [10]
COc1ccc(-c2oc3ncnc(N)c3c2-c2ccc(NC(=O)Nc3cc(C(F)(F)F)ccc3F)cc2)cc1	9.69%	5.73%	16.9%	5.08%	7.47%	2.43%	3.73%	3.58%	-1.9%	6.04%
CN(C)CCOc1ccc(-c2nc(-c3ccncc3)c(-c3ccc4c(c3)CC/C4=N\O)[nH]2)cc1	7.42%	0.81%	5.31%	2.72%	4.52%	3.81%	0.68%	1.62%	2.67%	4.08%
c1ccc(-c2nc3n(c2-c2ccc4c(c2)OCO4)CCC3)nc1	1.63%	2.25%	1.34%	2.03%	3.36%	1.4%	-0.68%	4.7%	3.16%	4.73%
Fc1ccc(-c2cc(-c3c[nH]nc3-c3ccccn3)ccn2)cc1	7.34%	2.81%	0.44%	4.38%	3.61%	4.06%	7.77%	6.08%	4.43%	7.41%
CCN(CC)S(=O)(=O)c1ccc(OC)c(Nc2ncc(-c3ccccc3)o2)c1	1.73%	-0.43%	1.95%	0.46%	-0.71%	1.9%	1.12%	-0.6%	-0.03%	2.38%
FC(F)(F)c1cccc(-c2nn3ncccc3c2-c2ccnc(Nc3ccc4c(c3)OCCO4)n2)c1	2.87%	1.52%	0.83%	3.63%	3.89%	0.6%	-0.45%	4.18%	2.91%	3.97%
CS(=O)(=O)CCNCc1ccc(-c2ccc3ncnc(Nc4ccc(OCc5ccccc5)c(C(F)(F)F)c4)c3c2)o1	5.28%	1.71%	1.9%	4.27%	5.33%	0.91%	-0.61%	2.28%	4.17%	7.54%
CCc1nn2ncccc2c1-c1ccnc(NC2CC2)n1	6.61%	3.1%	4.93%	3.32%	3.36%	2.16%	3.98%	1.99%	3.9%	2.26%
COC(=O)Nc1nc2ccc(S(=O)(=O)c3ccc(NC(=O)Nc4cc(C(F)(F)F)ccc4F)cc3)cc2[nH]1	4.2%	2.08%	1.85%	3.76%	4.26%	4.42%	-3.58%	2.46%	2.19%	2.21%
N#Cc1c(NC(=O)CN2CCOCC2)sc2c1CCCC2	92%	2.42%	6.07%	4.61%	4.37%	3.33%	5.18%	2.96%	3.61%	6.26%
Cc1ccc(O)cc1Nc1ccnc2cc(-c3ccccn3)ccc12	4.69%	2.99%	2.32%	5.83%	4.75%	5.8%	-1.66%	3.67%	3.3%	2.78%
CCN1CCC(CC(=O)Nc2n[nH]c3nnc(-c4cccc(F)c4F)cc23)CC1	4.56%	1.55%	1.21%	2.78%	1.49%	2.04%	2.93%	2.55%	1.27%	0.14%
Nc1nc(-c2ccc(F)cc2)c(-c2ccc3ncccc3n2)s1	7.4%	2.04%	36%	4.57%	6.71%	2.87%	5.03%	3.03%	3.14%	11.5%
Cc1cccc2c1NC(=O)/C2=N\Nc1ccc(S(N)(=O)=O)cc1	3.85%	1%	3.8%	2.64%	2.64%	2.04%	1.65%	2.43%	2.36%	4.06%
